The chains are these.
B1: Caulobacter ParB omega fusion; a variant is named by its letters at X, in order, B8GW30 (parent)
chain: MESVVVGEPGMSEGRRGLGRGLSALLGEVDAAPAQAPGEQLGGSREAPIEILQRNPDQPRRTFREEDLEDLSNSIREKGVLQPILVRPSPDTAGEYQIVAGERAWRAAQRAGLKTVPIMVRELDDLAVLEIGIIENVQRADLNVLEEALSYKVLMEKFERTQENIAQTIGKSXSHVANXMRLLXLPDEVQSYLVSGELTAXHARAIAAAADPVALAKQIIEGGLSVRETEALARKAPNLSAGKSKGGRPPRVKDTDTQALESDLSSVLGLDVSIDHRGSTGTLTITYATLEQLDDLCNRLTRGI

Over roughly 81,000 sequences, “one-hybrid fitness for binding parS DNA” has its median near -0.17; the highest 2% begin near 0.51. This is one part of a sample in which the highest values are shown more often than they occur.

In the experiment the parent is B1. Nature of the experiment: one-hybrid fitness for binding parS DNA (scaled: cognate 1, non-cognate 0); higher = stronger binding. The following applies: with parS DNA site. The procedure, abridged: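 On M9-minus-histidine containing 0.1 mM IPTG and 5 mM 3-AT, E. coli USO cells with a HIS3 reporter, site 19 bp from the promoter, grew 48 hours at 37°C to select Caulobacter ParB libraries randomised at four specificity codons. Plasmids from before and after were Illumina-sequenced, with three replicate libraries pooled and variants under 10 reads left out. Fitness is the log change in variant-to-wild-type read ratio, rescaled against cognate and non-cognate.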
As for TNVQ, the “one-hybrid fitness for binding parS DNA” value is at most 0.2. On to CETD, for which the “one-hybrid fitness for binding parS DNA” value was at most 0.2. Next, ADRH: at most 0.2; QVQF: at most 0.2. Next, RRYD: at most 0.2; RRWS: 0.772. In the case of RRDH, the “one-hybrid fitness for binding parS DNA” value is at most 0.2.

For the variant RRRH, the “one-hybrid fitness for binding parS DNA” value turned out to be 0.592. In the case of RRIN, the “one-hybrid fitness for binding parS DNA” value was 0.304. Next, RRIS: 0.753; RRYS: 0.68; RRIH: at most 0.2. For the variant RRWD, the “one-hybrid fitness for binding parS DNA” value was at most 0.2. In the case of RRYH it was at most 0.2; in that of RRYP, at most 0.2.

For the variant RRWP, the “one-hybrid fitness for binding parS DNA” value is at most 0.2.

As to VFKT, the “one-hybrid fitness for binding parS DNA” value is at most 0.2.

Consider HRKK, for which the “one-hybrid fitness for binding parS DNA” value was at most 0.2. With QLWG, the “one-hybrid fitness for binding parS DNA” value is at most 0.2.

RFHY: the “one-hybrid fitness for binding parS DNA” value worked out at 0.462. Next, RRLS: 0.701. In the case of RRPD it was at most 0.2. With RRPN, the “one-hybrid fitness for binding parS DNA” value came out at 0.246. In the case of RRPS it was 0.757. Next, RRLN: 0.396. Take RRRP: the “one-hybrid fitness for binding parS DNA” value came to 0.203. For the variant RRRD, the “one-hybrid fitness for binding parS DNA” value was at most 0.2. Next, RRRS: 0.67; RRLD: at most 0.2.

In the case of MLQR, the “one-hybrid fitness for binding parS DNA” value was at most 0.2. Next, HTWN: at most 0.2; YCLV: at most 0.2; VKKI: at most 0.2.

VDFT: the “one-hybrid fitness for binding parS DNA” value is at most 0.2.

In the case of LALR, the “one-hybrid fitness for binding parS DNA” value is at most 0.2. In the case of QPAK it was at most 0.2.

As for VVMR, the “one-hybrid fitness for binding parS DNA” value was at most 0.2. Take VDRK: the “one-hybrid fitness for binding parS DNA” value was at most 0.2. For NEFY, the “one-hybrid fitness for binding parS DNA” value is at most 0.2. As for RKIS, the “one-hybrid fitness for binding parS DNA” value came out at 0.958. Next, RKLP: at most 0.2; RKPS: 0.682; RKYP: at most 0.2. Take RKIP: the “one-hybrid fitness for binding parS DNA” value is at most 0.2. As for RKLD, the “one-hybrid fitness for binding parS DNA” value is at most 0.2.

For RKLS, the “one-hybrid fitness for binding parS DNA” value is 0.876. Next, RKID: at most 0.2; RKYH: at most 0.2. For the variant RKPH, the “one-hybrid fitness for binding parS DNA” value was at most 0.2. Next, RKYS: 0.857; RKPN: at most 0.2.

For AWGT, the “one-hybrid fitness for binding parS DNA” value was at most 0.2.

With HHGR, the “one-hybrid fitness for binding parS DNA” value was at most 0.2. In the case of DVDS it was at most 0.2. Turning to SCTT, the “one-hybrid fitness for binding parS DNA” value was at most 0.2. In the case of KNMC it was at most 0.2; in that of RKRN, 0.347. In the case of RKWS it was 0.955; in that of RKWN, 0.364.

With RKWD, the “one-hybrid fitness for binding parS DNA” value was at most 0.2. Take RKRH: the “one-hybrid fitness for binding parS DNA” value was at most 0.2. Next, RKRS: 0.747; IFGG: at most 0.2.

In the case of PIND, the “one-hybrid fitness for binding parS DNA” value is at most 0.2.

Regarding RSLF, the “one-hybrid fitness for binding parS DNA” value stood at 0.228. Next, RLLM: 0.372; RLLG: 1.02.

For RDLG, the “one-hybrid fitness for binding parS DNA” value was at most 0.2. In the case of RCLG it was 1.01; in that of RMLG, 1.01.

In the case of RMLF, the “one-hybrid fitness for binding parS DNA” value amounted to 0.238. Consider RELG, for which the “one-hybrid fitness for binding parS DNA” value turned out to be 0.217. With RMLM, the “one-hybrid fitness for binding parS DNA” value was 0.363.

RPLG: the “one-hybrid fitness for binding parS DNA” value is at most 0.2.

For RLLR, the “one-hybrid fitness for binding parS DNA” value was at most 0.2.

As to RSLG, the “one-hybrid fitness for binding parS DNA” value amounted to 0.987. Next, LDYT: at most 0.2; HWFG: at most 0.2. Next, EKQG: at most 0.2. In the case of CHLC it was at most 0.2; in that of FSIV, at most 0.2; in that of ATPA, at most 0.2.

As to KWRR, the “one-hybrid fitness for binding parS DNA” value was at most 0.2.

On to QQPM, for which the “one-hybrid fitness for binding parS DNA” value was at most 0.2.

Consider ALLC, for which the “one-hybrid fitness for binding parS DNA” value was at most 0.2.

As to TRRD, the “one-hybrid fitness for binding parS DNA” value is at most 0.2. Consider NQPG, for which the “one-hybrid fitness for binding parS DNA” value is at most 0.2. Next, PPRF: at most 0.2; RILK: at most 0.2; RILG: 0.993.

On to RILF, for which the “one-hybrid fitness for binding parS DNA” value is 0.269. On to YPTC, for which the “one-hybrid fitness for binding parS DNA” value is at most 0.2. For the variant MMSV, the “one-hybrid fitness for binding parS DNA” value was at most 0.2. In the case of EQTA it was at most 0.2; in that of ACKY, at most 0.2; in that of RNEG, 0.677. For the variant RNEP, the “one-hybrid fitness for binding parS DNA” value is at most 0.2. Next, RNEY: at most 0.2; RNEC: 0.613.

Take RNED: the “one-hybrid fitness for binding parS DNA” value was at most 0.2. Turning to RNEH, the “one-hybrid fitness for binding parS DNA” value was at most 0.2. In the case of RNEN, the “one-hybrid fitness for binding parS DNA” value was at most 0.2. For the variant RNES, the “one-hybrid fitness for binding parS DNA” value came to 0.776.

Turning to RNEI, the “one-hybrid fitness for binding parS DNA” value was at most 0.2. In the case of FPSI it was at most 0.2. Next, MKLG: at most 0.2. Next, VKMN: at most 0.2. For the variant KPPS, the “one-hybrid fitness for binding parS DNA” value is at most 0.2. In the case of RADC it was 0.856. As for RANK, the “one-hybrid fitness for binding parS DNA” value is at most 0.2.

Take RADQ: the “one-hybrid fitness for binding parS DNA” value is at most 0.2. As to RANC, the “one-hybrid fitness for binding parS DNA” value turned out to be 0.98. Next, RANR: at most 0.2; RADF: at most 0.2. Consider QRLS, for which the “one-hybrid fitness for binding parS DNA” value is at most 0.2. In the case of RCPM it was 0.203.

On to QMWS, for which the “one-hybrid fitness for binding parS DNA” value is at most 0.2. Next, SDGC: at most 0.2; MATR: at most 0.2. In the case of VQVL it was at most 0.2; in that of PGTH, at most 0.2.

Regarding KCMT, the “one-hybrid fitness for binding parS DNA” value is at most 0.2.

As to GHPI, the “one-hybrid fitness for binding parS DNA” value was at most 0.2.

For YKKF, the “one-hybrid fitness for binding parS DNA” value is at most 0.2. Next, RSLH: 0.207; RMLD: at most 0.2.

In the case of RMLP, the “one-hybrid fitness for binding parS DNA” value is at most 0.2. As for RILT, the “one-hybrid fitness for binding parS DNA” value came to 0.89. Next, RILN: 0.422; RCLT: 0.966.

With RILD, the “one-hybrid fitness for binding parS DNA” value is at most 0.2.

As to RPLT, the “one-hybrid fitness for binding parS DNA” value was at most 0.2. Next, RSLT: 0.846. As for RMLT, the “one-hybrid fitness for binding parS DNA” value came to 0.974.

On to RSLP, for which the “one-hybrid fitness for binding parS DNA” value is at most 0.2. Next, RDLT: at most 0.2; QFVS: at most 0.2; EYRS: at most 0.2. In the case of FKLR it was at most 0.2.

Turning to GPRL, the “one-hybrid fitness for binding parS DNA” value is at most 0.2. In the case of HRFW it was at most 0.2.

On to QVAA, for which the “one-hybrid fitness for binding parS DNA” value was at most 0.2. Next, QNKG: at most 0.2; GITA: at most 0.2; YHLM: at most 0.2. Next, YQRH: at most 0.2. Next, STFL: at most 0.2; RKSE: at most 0.2; PSQM: at most 0.2. Turning to HSHL, the “one-hybrid fitness for binding parS DNA” value was at most 0.2. Next, RHLN: 0.376; RTLT: 0.936; RTLF: 0.267.

Values taken from a collection of fitness landscapes (doi:10.1016/j.celrep.2020.107928).
